PubChem BioAssay (EPA / NIEHS)
The source made the active and inactive calls. Rule for the calls: active = hit-call score of the fitted dose curve at least 0.9, where 1 is the maximum; inactive = score below 0.9.

How the values were obtained:
[1] = ATG_GLI_CIS: Attagene CIS-FACTORIAL HepG2 Assay for human Zinc Finger Protein GLI1 (AID 2282945); details: HepG2, Attagene cis-factorial reporter mRNA, GLI element; actives raise or lower the signal
In short: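 HepG2 cells transiently transfected with cis-promoter multiplexed reporter units report endogenous transcription factor activity. After 24 h chemical exposure, reporter mRNA was quantified by RT-PCR, 6-FAM labelling, HpaI digestion and capillary electrophoresis, with bidirectional fitting against DMSO.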

[2] = molecular target: Bile acid receptor (Homo sapiens) (UniProt Q96RI1); experiment: ATG_IR1_CIS: Attagene CIS-FACTORIAL HepG2 Assay for human Nuclear Receptor Subfamily 1 Group H Member 4 (NR1H4), IR1 submotif (AID 2282946); details: IR1 reporter transcription, actives raise or lower the signal
Sequence of Bile acid receptor (Homo sapiens) (Q96RI1 whole entry, looked up): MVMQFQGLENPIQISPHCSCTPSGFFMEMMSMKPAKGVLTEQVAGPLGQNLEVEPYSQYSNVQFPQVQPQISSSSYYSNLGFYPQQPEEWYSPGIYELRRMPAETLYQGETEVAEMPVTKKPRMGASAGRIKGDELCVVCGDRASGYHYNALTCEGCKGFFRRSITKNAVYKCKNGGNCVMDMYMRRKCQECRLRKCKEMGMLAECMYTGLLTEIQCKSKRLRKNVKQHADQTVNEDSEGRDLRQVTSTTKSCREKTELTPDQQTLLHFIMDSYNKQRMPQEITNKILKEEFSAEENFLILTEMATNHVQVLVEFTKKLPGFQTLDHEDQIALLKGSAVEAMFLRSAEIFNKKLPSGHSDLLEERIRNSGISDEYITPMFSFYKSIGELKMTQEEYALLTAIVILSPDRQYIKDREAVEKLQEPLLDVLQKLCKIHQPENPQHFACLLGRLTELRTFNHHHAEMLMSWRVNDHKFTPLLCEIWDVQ
In short: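 Transient MRTU transfection, HepG2; 24 h dosing; RNA → RT-PCR → 6-FAM primer extension → HpaI digest → capillary electrophoresis fluorescence. Gain/loss of signal fitted relative to DMSO.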

[3] = ATG_GRE_CIS: Attagene CIS-FACTORIAL HepG2 Assay for human Glucocorticoid Response Elements (GRE) (AID 2282947); details: HepG2 GRE cis-reporter, Attagene multiplex mRNA; actives raise or lower the signal
In short: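 Following 24 h chemical exposure of transiently transfected HepG2 cells, total RNA was reverse-transcribed and reporter cDNA amplified, fluorescently labelled and sized by capillary electrophoresis. Signal gain or loss was fitted relative to DMSO vehicle.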

[4] = ATG_ISRE_CIS: Attagene CIS-FACTORIAL HepG2 Assay for human Interferon Regulatory Factor 1 (IRF1) binding to an Interferon-Stimulated Response Element (ISRE) (AID 2282948); details: HepG2 ISRE cis-reporter (Attagene), mRNA transcription readout; actives raise or lower the signal
In short: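 Cell-based cis-reporter assay; HepG2; 24 h exposure; reporter mRNA by RT-PCR plus capillary electrophoresis fluorescence; activity in either direction scored relative to DMSO.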

[5] = ATG_M_32_CIS: Attagene CIS-FACTORIAL HepG2 Assay for M32 Transcription Factor (Internal Marker) (AID 2282949); details: HepG2 Attagene cis-factorial M32 reporter, mRNA; actives raise or lower the signal;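 note: background control marker of the multiplexed CIS panel rather than a real target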
In short: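 Fluorescent capillary electrophoresis peaks of HpaI-digested, FAM-labelled RT-PCR reporter products give the signal. Source: transiently transfected human liver HepG2 cells, 24 h after chemical dosing; bidirectional fitting against DMSO.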

[6] = ATG_M_06_CIS: Attagene CIS-FACTORIAL HepG2 Assay for M06 Transcription Factor (Internal Marker) (AID 2282950); details: HepG2 Attagene CIS-FACTORIAL M06 internal marker reporter; actives raise or lower the signal
In short: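 Steps: transfect HepG2 with multiplexed cis-element reporter constructs; dose chemical 24 h; extract RNA with DNase treatment; reverse-transcribe, PCR-amplify, 6-FAM label, HpaI digest; separate fragments by capillary electrophoresis. Activity fitted both directions versus DMSO.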

[7] = molecular target: Hypoxia-inducible factor 1-alpha (Homo sapiens) (UniProt Q16665); experiment: ATG_HIF1a_CIS: Attagene CIS-FACTORIAL HepG2 Assay for human Hypoxia Inducible Factor 1 (HIF1A) (AID 2282951); details: HepG2 Attagene cis-factorial HIF1a reporter transcription; actives raise or lower the signal
Sequence of Hypoxia-inducible factor 1-alpha (Homo sapiens) (Q16665 whole entry, looked up): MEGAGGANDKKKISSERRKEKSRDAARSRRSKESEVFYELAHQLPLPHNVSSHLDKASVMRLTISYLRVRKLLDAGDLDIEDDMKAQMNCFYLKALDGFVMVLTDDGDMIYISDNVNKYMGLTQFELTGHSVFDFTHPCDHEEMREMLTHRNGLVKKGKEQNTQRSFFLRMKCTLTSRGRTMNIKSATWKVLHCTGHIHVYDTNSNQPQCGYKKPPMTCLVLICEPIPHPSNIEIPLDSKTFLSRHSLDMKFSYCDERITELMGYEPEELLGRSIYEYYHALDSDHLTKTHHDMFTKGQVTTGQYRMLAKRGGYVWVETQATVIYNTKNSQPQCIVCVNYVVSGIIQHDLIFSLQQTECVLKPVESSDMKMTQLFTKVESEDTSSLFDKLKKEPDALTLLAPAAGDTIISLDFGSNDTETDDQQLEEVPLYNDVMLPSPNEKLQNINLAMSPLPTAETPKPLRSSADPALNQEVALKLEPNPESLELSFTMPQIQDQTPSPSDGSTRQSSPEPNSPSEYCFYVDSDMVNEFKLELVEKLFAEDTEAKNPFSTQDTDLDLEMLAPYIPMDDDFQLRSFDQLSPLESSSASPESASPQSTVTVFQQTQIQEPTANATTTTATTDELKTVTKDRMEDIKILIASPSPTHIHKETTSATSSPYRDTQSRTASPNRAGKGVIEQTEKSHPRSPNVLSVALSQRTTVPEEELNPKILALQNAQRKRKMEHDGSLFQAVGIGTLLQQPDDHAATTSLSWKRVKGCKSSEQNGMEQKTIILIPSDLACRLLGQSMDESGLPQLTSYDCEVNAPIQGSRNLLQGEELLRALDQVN
In short: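 HepG2, transient cis-reporter library, 24 h dosing. RNA → RT (oligo dT) → PCR → 6-FAM primer extension → HpaI → CE. Bidirectional curve fit vs DMSO.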

[8] = molecular target: Hepatocyte nuclear factor 6 (Homo sapiens) (UniProt Q9UBC0); experiment: ATG_HNF6_CIS: Attagene CIS-FACTORIAL HepG2 Assay for human Hepatocyte Nuclear Factor 6 (HNF6) (AID 2282952); details: HepG2 Attagene cis-factorial HNF6 reporter transcription; actives raise or lower the signal
Sequence of Hepatocyte nuclear factor 6 (Homo sapiens) (Q9UBC0 whole entry, looked up): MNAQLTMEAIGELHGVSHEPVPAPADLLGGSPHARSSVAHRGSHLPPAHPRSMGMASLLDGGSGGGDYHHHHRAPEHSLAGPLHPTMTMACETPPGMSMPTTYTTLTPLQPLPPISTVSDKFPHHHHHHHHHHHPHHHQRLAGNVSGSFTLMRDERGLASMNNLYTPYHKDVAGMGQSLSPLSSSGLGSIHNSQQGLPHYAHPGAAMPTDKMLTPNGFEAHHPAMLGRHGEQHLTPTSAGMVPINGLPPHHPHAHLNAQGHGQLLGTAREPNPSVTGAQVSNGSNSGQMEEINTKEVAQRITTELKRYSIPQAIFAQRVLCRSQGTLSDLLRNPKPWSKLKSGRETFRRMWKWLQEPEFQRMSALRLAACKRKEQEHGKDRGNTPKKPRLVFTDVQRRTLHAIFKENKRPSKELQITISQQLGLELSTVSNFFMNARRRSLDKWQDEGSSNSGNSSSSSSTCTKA
In short: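 Cells are HepG2 carrying transiently transfected cis-promoter reporter units. Treatment lasts 24 h, after which reporter transcripts are reverse-transcribed, amplified, FAM-labelled and sized by capillary electrophoresis. DMSO serves as baseline.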

[9] = molecular target: Heat shock factor protein 1 (Homo sapiens) (UniProt Q00613); experiment: ATG_HSE_CIS: Attagene CIS-FACTORIAL HepG2 Assay for human Heat Shock Transcription Factor 1 (HSE) (AID 2282953); details: HepG2 HSE cis-reporter, Attagene RNA transcription; actives raise or lower the signal
Sequence of Heat shock factor protein 1 (Homo sapiens) (Q00613 whole entry, looked up, the tested form may be a part): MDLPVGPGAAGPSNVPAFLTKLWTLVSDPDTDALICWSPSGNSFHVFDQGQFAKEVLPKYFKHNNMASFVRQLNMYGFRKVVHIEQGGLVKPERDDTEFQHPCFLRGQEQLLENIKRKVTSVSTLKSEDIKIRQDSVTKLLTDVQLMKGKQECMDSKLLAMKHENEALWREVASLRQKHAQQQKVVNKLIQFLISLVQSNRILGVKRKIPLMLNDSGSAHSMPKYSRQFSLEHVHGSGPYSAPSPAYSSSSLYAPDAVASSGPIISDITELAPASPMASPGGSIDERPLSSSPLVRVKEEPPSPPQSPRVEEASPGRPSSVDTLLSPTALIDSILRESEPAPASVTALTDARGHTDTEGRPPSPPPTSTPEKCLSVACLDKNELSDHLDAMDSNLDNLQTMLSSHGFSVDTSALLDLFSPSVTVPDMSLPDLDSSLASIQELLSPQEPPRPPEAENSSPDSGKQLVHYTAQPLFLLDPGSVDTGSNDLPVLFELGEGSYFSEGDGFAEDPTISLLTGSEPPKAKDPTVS
In short: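 Cells were transfected with cis-element-driven reporter constructs, dosed for 24 h, then total RNA was reverse-transcribed and reporter cDNA amplified, FAM-labelled and digested with HpaI. Fragments were resolved by capillary electrophoresis; gain or loss was fitted against DMSO.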

[10] = ATG_MRE_CIS: Attagene CIS-FACTORIAL HepG2 Assay for human Metal Responsive Element (MRE) (AID 2282954); details: HepG2 MRE cis-reporter transcription, Attagene multiplex; actives raise or lower the signal
In short: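 Step one: transfect HepG2 with cis-regulated reporter units. Step two: dose 24 h. Step three: isolate RNA, RT-PCR, 6-FAM label, HpaI digest, capillary electrophoresis. Fit bidirectionally to DMSO.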

[11] = ATG_PBREM_CIS: Attagene CIS-FACTORIAL HepG2 Assay for human Phenobarbital-responsive Enhancer Module (PBREM) (AID 2282955); details: HepG2 PBREM cis-reporter, Attagene multiplexed transcription; actives raise or lower the signal
In short: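 HepG2, transient MRTU transfection, 24 h dosing; RNA → oligo(dT) RT → PCR → 6-FAM extension → HpaI → CE. Bidirectional fit vs DMSO.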

[12] = molecular target: Paired box protein Pax-6 (Homo sapiens) (UniProt P26367); experiment: ATG_Pax6_CIS: Attagene CIS-FACTORIAL HepG2 Assay for human Paired Box 6 (PAX6) (AID 2282956); details: HepG2 CIS-FACTORIAL PAX6 reporter transcription, RNA readout; actives raise or lower the signal
Sequence of Paired box protein Pax-6 (Homo sapiens) (P26367 whole entry, looked up): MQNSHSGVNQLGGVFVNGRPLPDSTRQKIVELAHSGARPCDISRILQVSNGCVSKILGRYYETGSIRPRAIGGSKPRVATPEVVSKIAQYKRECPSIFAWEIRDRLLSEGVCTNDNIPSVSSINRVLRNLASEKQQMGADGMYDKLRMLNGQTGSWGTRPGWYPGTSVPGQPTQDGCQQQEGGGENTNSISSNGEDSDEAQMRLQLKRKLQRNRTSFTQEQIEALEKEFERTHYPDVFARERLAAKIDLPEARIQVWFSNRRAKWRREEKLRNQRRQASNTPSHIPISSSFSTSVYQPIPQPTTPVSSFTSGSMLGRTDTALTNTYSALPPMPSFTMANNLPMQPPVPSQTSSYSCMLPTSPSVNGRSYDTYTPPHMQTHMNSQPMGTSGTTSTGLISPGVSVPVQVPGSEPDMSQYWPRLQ
In short: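 Multiplexed cis-reporter HepG2 system; 24 h treatment; reporter mRNA read by RT-PCR/CE fluorescence; bidirectional fit vs DMSO.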

[13] = ATG_PXRE_CIS: Attagene CIS-FACTORIAL HepG2 Assay for human Pregnane X Receptor Element (PXRE) (AID 2282957); details: HepG2 Attagene CIS-FACTORIAL PXRE reporter, mRNA; actives raise or lower the signal
In short: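 Multiplexed cis-reporter assay in transiently transfected human HepG2 cells; 24 h chemical exposure. Reporter transcripts quantified by RT-PCR with fluorescent labeling and capillary electrophoresis.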

[14] = ATG_PPRE_CIS: Attagene CIS-FACTORIAL HepG2 Assay for human Peroxisome Proliferator-activated Response Element (PPRE) (AID 2282958); details: HepG2 PPRE cis-element reporter, Attagene transcription factor profiling; actives raise or lower the signal
In short: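 Transcript-level reporter induction in transfected HepG2 cells after 24 h chemical exposure, quantified by fluorescence from RT-PCR products separated by capillary electrophoresis.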

[15] = ATG_RORE_CIS: Attagene CIS-FACTORIAL HepG2 Assay for human RAR-related Orphan Receptor Element (RORE) (AID 2282959); details: HepG2 Attagene cis-factorial RORE reporter, mRNA; actives raise or lower the signal
In short: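 Multiplexed reporter assay measuring mRNA induction from a cis promoter element in transiently transfected HepG2 cells after 24 h treatment. Detection via RT-PCR and capillary electrophoresis fluorescence; DMSO serves as baseline.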

[16] = ATG_Sox_CIS: Attagene CIS-FACTORIAL HepG2 Assay for human SRY-box transcription factor (SOX) (AID 2282960); details: HepG2 Attagene cis-factorial SOX reporter, mRNA; actives raise or lower the signal
In short: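 Cells were transfected with reporter constructs under cis-regulatory promoters, then exposed to chemicals for 24 h. Reporter transcripts were quantified by fluorescence after RT-PCR and capillary electrophoresis; activity was fitted in both directions against DMSO.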

[17] = molecular target: Transcription factor Sp1 (Homo sapiens) (UniProt P08047); experiment: ATG_Sp1_CIS: Attagene CIS-FACTORIAL HepG2 Assay for human Specificity Protein 1 (Sp1) (AID 2282961); details: HepG2 Sp1 cis-reporter transcription, actives raise or lower the signal
Sequence of Transcription factor Sp1 (Homo sapiens) (P08047 whole entry, looked up): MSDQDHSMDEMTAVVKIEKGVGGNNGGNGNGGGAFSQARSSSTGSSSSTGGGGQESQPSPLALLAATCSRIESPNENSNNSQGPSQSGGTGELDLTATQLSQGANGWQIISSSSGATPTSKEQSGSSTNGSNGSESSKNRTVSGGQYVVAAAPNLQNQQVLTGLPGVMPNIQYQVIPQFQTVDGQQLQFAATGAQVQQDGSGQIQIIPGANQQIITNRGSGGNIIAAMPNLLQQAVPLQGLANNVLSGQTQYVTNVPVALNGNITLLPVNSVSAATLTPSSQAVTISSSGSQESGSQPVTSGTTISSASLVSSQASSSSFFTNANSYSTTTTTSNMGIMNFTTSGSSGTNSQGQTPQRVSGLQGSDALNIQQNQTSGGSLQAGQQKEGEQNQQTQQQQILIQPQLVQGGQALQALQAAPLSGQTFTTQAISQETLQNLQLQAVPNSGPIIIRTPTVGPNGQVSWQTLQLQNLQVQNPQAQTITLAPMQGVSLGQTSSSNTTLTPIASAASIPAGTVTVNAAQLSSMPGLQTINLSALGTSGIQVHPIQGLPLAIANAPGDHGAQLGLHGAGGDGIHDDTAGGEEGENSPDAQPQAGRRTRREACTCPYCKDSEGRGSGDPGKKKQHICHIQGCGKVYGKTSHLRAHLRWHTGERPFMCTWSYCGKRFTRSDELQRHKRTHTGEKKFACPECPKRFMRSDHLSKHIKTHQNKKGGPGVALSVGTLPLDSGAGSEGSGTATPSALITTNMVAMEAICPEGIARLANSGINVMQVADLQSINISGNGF
In short: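 Measures mRNA induction of an Sp1-linked reporter in HepG2 cells 24 h post-dosing. Multiplexed reporters read by RT-PCR and capillary electrophoresis; DMSO serves as negative control and baseline.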

[18] = ATG_SREBP_CIS: Attagene CIS-FACTORIAL HepG2 Assay for human Sterol Regulatory Element Binding (SREBP) (AID 2282962); details: HepG2 Attagene cis-factorial SREBP reporter, mRNA; actives raise or lower the signal
In short: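 mRNA induction of transfected cis-promoter reporters in HepG2 cells, 24 h post-dose. Detection: RT-PCR with 6-FAM-labelled products, HpaI digest, capillary electrophoresis. DMSO served as negative control and baseline.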

[19] = molecular target: Signal transducer and activator of transcription 3 (Homo sapiens) (UniProt P40763); experiment: ATG_STAT3_CIS: Attagene CIS-FACTORIAL HepG2 Assay for human Signal Transducer and Activator of Transcription 3 (STAT3) (AID 2282963); details: HepG2, Attagene cis-factorial STAT3 reporter transcription; actives raise or lower the signal
Sequence of Signal transducer and activator of transcription 3 (Homo sapiens) (P40763 whole entry, looked up): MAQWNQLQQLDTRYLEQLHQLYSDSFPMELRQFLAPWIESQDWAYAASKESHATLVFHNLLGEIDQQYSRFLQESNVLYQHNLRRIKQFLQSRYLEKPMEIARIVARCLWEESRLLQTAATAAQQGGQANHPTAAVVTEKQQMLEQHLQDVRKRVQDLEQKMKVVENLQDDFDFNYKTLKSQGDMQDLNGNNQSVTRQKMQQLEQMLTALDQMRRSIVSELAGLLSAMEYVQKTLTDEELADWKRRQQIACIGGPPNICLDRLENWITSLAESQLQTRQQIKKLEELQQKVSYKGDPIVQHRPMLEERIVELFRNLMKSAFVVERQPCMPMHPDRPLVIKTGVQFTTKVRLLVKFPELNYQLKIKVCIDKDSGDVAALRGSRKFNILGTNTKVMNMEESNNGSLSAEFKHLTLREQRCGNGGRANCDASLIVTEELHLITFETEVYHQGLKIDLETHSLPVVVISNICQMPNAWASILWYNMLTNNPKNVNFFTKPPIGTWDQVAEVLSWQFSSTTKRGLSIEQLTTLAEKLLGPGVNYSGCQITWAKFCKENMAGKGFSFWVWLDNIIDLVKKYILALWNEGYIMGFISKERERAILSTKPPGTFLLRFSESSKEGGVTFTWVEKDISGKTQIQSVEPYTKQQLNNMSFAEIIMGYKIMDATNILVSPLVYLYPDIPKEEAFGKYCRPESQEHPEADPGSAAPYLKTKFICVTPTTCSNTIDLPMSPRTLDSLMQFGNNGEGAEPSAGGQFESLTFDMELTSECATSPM
In short: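 Transcript-level reporter assay. HepG2 transient MRTU transfection, 24 h exposure, fluorescence detection after RT-PCR and CE; DMSO baseline.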

[20] = ATG_TA_CIS: Attagene CIS-FACTORIAL HepG2 Assay for human TA Basal Promoter (AID 2282964); details: HepG2 Attagene CIS-factorial TA basal promoter reporter; actives raise or lower the signal
In short: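 Steps: transfect HepG2 with MRTUs; dose 24 h; isolate RNA, DNase-treat, reverse-transcribe; PCR and FAM-label reporter cDNA; digest with HpaI 2h at 37 C; run capillary electrophoresis. Activity fitted both directions against DMSO.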

Measured: AC50

Oc1ccccc1Br
inactive: [1] | [2] | [3] | [4] | [5] | [6] | [7] | [8] | [9] | [10] | [11] | [12] | [13] | [14] | [15] | [16] | [17] | [18] | [19] | [20]

CC(C)Nc1ccc(Nc2ccccc2)cc1
inactive: [1] | [2] | [3] | [5] | [6] | [7] | [8] | [10] | [11] | [12] | [14] | [15] | [16] | [17] | [18] | [19] | [20]
active: [4] 43.2 µM | [9] 49.6 µM | [13] 1.97 µM

O=C(O)C=CC(F)(C(F)(F)F)C(F)(F)F
inactive: [1] | [2] | [3] | [4] | [5] | [6] | [7] | [8] | [9] | [10] | [11] | [12] | [13] | [14] | [15] | [16] | [17] | [18] | [19] | [20]

Cn1[nH]nnc1=S
active: [7] 27 µM
inactive: [1] | [2] | [3] | [4] | [5] | [6] | [8] | [9] | [10] | [11] | [12] | [13] | [14] | [15] | [16] | [17] | [18] | [19] | [20]

CC(C)(C)N(NC(=O)c1ccc(Cl)cc1)C(=O)c1ccccc1
active: [13] 4.36 µM
inactive: [1] | [2] | [3] | [4] | [5] | [6] | [7] | [8] | [9] | [10] | [11] | [12] | [14] | [15] | [16] | [17] | [18] | [19] | [20]

ClC1=C(Cl)C2(Cl)C3C(Cl)C(Cl)CC3C1(Cl)C2(Cl)Cl (stereo not given)
active: [2] 17.1 µM | [9] 50 µM | [10] 41.2 µM | [13] 2.38 µM | [20] 39.1 µM
inactive: [1] | [3] | [4] | [5] | [6] | [7] | [8] | [11] | [12] | [14] | [15] | [16] | [17] | [18] | [19]
